LYP act – LYP (human) phosphatase activation; Q9Y2R2; recombinant LYP, DiFMUP fluorescence; 0 = plate median, 100 = signal doubled; activation, % at 2 µM; 0.11% of 96,000 active; AID 697;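 active means activation at 2 µM above a set limit, the mean plus 5 SD, cut at about 37% in these data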
Target sequence (Q9Y2R2 whole entry, looked up): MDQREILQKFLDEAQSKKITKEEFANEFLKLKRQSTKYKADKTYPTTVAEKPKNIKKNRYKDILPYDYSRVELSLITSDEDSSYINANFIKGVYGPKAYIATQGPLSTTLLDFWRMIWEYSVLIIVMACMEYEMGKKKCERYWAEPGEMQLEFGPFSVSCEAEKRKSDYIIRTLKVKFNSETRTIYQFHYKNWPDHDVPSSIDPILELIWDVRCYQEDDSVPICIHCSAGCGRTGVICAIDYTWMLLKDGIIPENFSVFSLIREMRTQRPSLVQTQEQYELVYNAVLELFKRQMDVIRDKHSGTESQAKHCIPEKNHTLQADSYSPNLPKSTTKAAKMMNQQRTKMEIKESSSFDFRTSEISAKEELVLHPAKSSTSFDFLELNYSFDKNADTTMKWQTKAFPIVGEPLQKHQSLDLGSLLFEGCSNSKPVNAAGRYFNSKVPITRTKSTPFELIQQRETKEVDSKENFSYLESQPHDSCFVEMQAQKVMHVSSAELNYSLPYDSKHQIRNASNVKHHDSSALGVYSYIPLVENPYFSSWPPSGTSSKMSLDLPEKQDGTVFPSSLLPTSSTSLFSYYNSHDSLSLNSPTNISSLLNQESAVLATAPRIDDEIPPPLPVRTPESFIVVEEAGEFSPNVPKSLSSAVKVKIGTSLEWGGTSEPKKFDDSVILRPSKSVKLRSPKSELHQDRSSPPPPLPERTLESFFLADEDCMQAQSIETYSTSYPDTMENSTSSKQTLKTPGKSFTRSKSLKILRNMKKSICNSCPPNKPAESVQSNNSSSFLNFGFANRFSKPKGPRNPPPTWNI
FXIIa mix inh – factor XIIa (human) inhibition, mixture screen | purified FXIIa, fluorogenic substrate, pooled mixtures | inhibition, % at 5 µM | 0.2% of 62,000 active | AID 684; in the data active means inhibition above about 20%, passing the limit was not always enough;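 further: 0% = enzyme without compound and 100% = no enzyme blank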
Cdc25B block – human M-phase inducer phosphatase 2 inhibition | inhibition, %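 (compounds tested at 10 µM final in the well)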 | recombinant Cdc25B, OMFP fluorescence Ex485/Em525 | AID 368 | P30305 | 0.1% of 65,000 active; in the data active means inhibition above about 50%
PTPN22 inh 2 – blocks human PTPN22 phosphatase activity; recombinant LYP catalytic domain, DiFMUP fluorescence; inhibition, % at 2 µM; 0.21% of 96,000 active;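 active means inhibition at 2 µM at or above a set limit, the screen mean plus 3 SD, cut at about 24% in these data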;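 further: 0% = DMSO with enzyme and 100% = enzyme fully blocked by orthovanadate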
FXIa mix inh – inhibitors of human coagulation factor XIa, pooled mixtures | inhibition, % at 5 µM | purified FXIa, fluorogenic substrate | 0.19% of 62,000 active | P03951 | AID 680; in the data active means inhibition above about 20%, passing the limit was not always enough;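 further: each value is inhibition by a whole ten-compound pool holding the compound; 0% = enzyme with no mixture and 100% = wells lacking enzyme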
MKP-1 inh – inhibitors of human MKP-1 phosphatase; inhibition, %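 (compounds tested at a single concentration somewhere between 10 and 100 µM)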; 0.15% of 65,000 active; AID 374; P28562; recombinant MKP-1, OMFP hydrolysis fluorescence;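 active means inhibition above about 50%, limit read from the data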;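 further: 0% = DMSO max control wells and 100% = wells with enzyme stopped by NaOH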
Redox H2O2 0p5DTT – counter-screen for Cdc25B probes: redox cycling H2O2 in 0.5 mM DTT; 50% of 30 active; EC50, µM; shares compounds with Cdc25B block; cell-free redox cycling H2O2 generation; in the data active means EC50 below about 30 µM
Redox H2O2 1DTT – generates H2O2 by redox cycling in 1 mM DTT; shares compounds with Cdc25B block; cell-free redox cycling H2O2 generation; EC50, µM; 30 tested, under 10 active; AID 683; in the data active means EC50 below about 50 µM
Redox H2O2 – counter-screen for MKP-1 and MKP-3 probes: redox cycling H2O2 generation; shares compounds with MKP-1 inh; DTT, phenol red/HRP; EC50, µM; 60 tested, under 10 active; AID 672
PTPN22 act conf – LYP (PTPN22) phosphatase activation confirmation; 100 tested, under 10 active; shares compounds with LYP act; AID 1031; activation, % at 2 µM; Recombinant LYP, DIFMUP fluorescence; zero set by plate's median compound well
* marks the source's active call; other numbers are inactive results; / = not tested or not shown. An excerpt weighted towards active compounds, which were near 0.63% of everything screened. Unless noted, how the calls were made is not given here.

SMILES	LYP act	FXIIa mix inh	Cdc25B block	PTPN22 inh 2	FXIa mix inh	MKP-1 inh	others
O=C1NC(=O)N(Cc2ccccc2Cl)C(=O)/C1=C/N1CCOCC1	43.3*	0.9	-1.8	-43.4	7.5	-12.5	PTPN22 act conf=3.9
CCOC(=O)N(CC)c1ccc(C(O)(C(=O)OC)C(F)(F)F)cc1 (stereo unspecified)	1.5	2.5	-13.7	-6.8	2.1	0.3
CCN(CC)C(=O)c1ccc(NC(=O)Cn2nc(C)c3ccccc3c2=O)cc1	/	-0.3	71.2*	/	3.4	-0.3
O=C1CSC2(CN3CCC2CC3)N1 (stereo unspecified)	5.3	/	/	-5.4	/	/
O=C(Nc1ccccc1OC(=O)N1CCCCC1)N1CCCCC1	-4.2	-16.9	-11.0	0.3	-6.8	-5.6
CCN(CC)C(=O)c1ccc(NC(=O)CSc2nnnn2-c2cc(OC)ccc2OC)cc1	3.4	-0.7	5.2	-5.5	-0.5	8.9
CCCCn1c(O)c(C=Nc2c(C)n(C)n(-c3ccccc3)c2=O)c(=O)[nH]c1=O	12.1	1.9	-12.6	-10.7	3.0	-14.7
Cn1ncnc2c(=O)n(C)c(=O)nc1-2	/	0.5	101.8*	/	1.8	100.7*	Redox H2O2 0p5DTT=1.17*;Redox H2O2 1DTT=3.16*;Redox H2O2=10.7*
CCn1c(=O)n(CC(=O)N2CCC3(CC2)OCCO3)c(=O)c2ccccc21	9.0	/	53.4*	-11.9	/	0.7
CC/C(=C\C=C\[C@@H]1C=C[C@@H]2CCC[C@H]2[C@@H]1C(=O)c1ccc[nH]1)[C@@H]1O[C@@H]([C@@H](C)C(=O)O)CC[C@@H]1C	-25.8	/	/	25.4*	/	/

Compound activity as filed in PubChem.
